These results are taken from PubChem BioAssay (NCI).

The structures appear in SMILES notation. This is part of a sample that, as a whole, favours compounds with a hit. Of some 83,000 tested, about 20% had one in any assay.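 Compound tested at a single concentration for 48 hours in 96-well plates; a percent growth value below 10 was scored as active.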 Activity calls are given as the source filed them.

The subject of this assay is HL-60(TB) leukemia. The assay can be described thus: NCI-60 one-dose screen, 48 h (100 = growth as untreated, 0 = no growth, -100 = all killed). The conditions noted are these: 10 µM unless noted.
With `N#Cc1nc(-c2ccc(Cl)cc2)oc1N1CCC(S(=O)(=O)N2CCOCC2)CC1`, the growth is 112% (inactive).

On to `COc1c(N2CC3CCCNC3C2)c(F)cc2c(=O)c(C(=O)N/N=C/c3c[nH]c4ccccc34)cn(C3CC3)c12` (stereo not given), for which the growth is 94.4% (inactive).

With `Cc1c(C(=O)/C=C/c2ccc(Cl)cc2)nnn1-c1ccc2oc(=O)ccc2c1`, the growth is 92.9% (inactive).

`CC1=C(C)C(=O)C(Nc2cccc(C(=O)OC(C)(C)C)c2)=CC1=O`: the growth was 71% (inactive).

As for `NC(N)=Nc1ccc(Oc2ccc(Nc3ccc(Cl)c(C(F)(F)F)c3)cc2)cc1`, the growth was -33.8% (active).

Turning to `NS(=O)(=O)c1ccc(Nc2nc(N/N=C/c3ccccn3)nc(Nc3ccccc3)n2)cc1`, the growth is 2.68% (active).

As for `COc1cc2oc(-c3cccc(NC(=O)[C@@H](N)C(C)C)c3)cc(=O)c2c(OC)c1OC`, the growth was 105% (inactive).

As to `O=C(NNc1nc2cc(F)c(F)cc2n2cccc12)c1ncccn1`, the growth was 2.19% (active).

As for `Clc1ccc(-c2nc3ccc(/C(=N\N=C\c4ccccc4)c4ccccc4)cc3[nH]2)cc1`, the growth is 73.3% (inactive).

In the case of `NC(N)=Nc1ccc(Oc2cccc(Oc3ccc(Cl)c(C(F)(F)F)c3)c2)cn1`, the growth was -69% (active).

`CC(=O)Nc1nc2c(s1)C1=CC[C@H]3[C@@H]4CC[C@H](C(C)=O)[C@@]4(C)CC[C@@H]3[C@@]1(C)CC2`: the growth was 52.5% (inactive).

As for `COc1cc2cc(Oc3ccc(NC(=O)Nc4cccc(C(F)(F)F)c4)cc3)c(C)nc2cc1OCCN(C)C`, the growth is 133% (inactive).

Turning to `COc1cc(OC)c(S(N)(=O)=O)cc1C(=O)/C=C/c1ccc(Cl)cc1`, the growth was -9% (active).

Consider `O=C1Nc2ccccc2Oc2ccc(S(=O)(=O)CC3CO3)cc21` (stereo not given), for which the growth was 0.252% (active).

For `O=C(N/N=C\c1ccc(F)cc1)c1ccc2nc(-c3ccc(Br)cc3)[nH]c2c1`, the growth was 78.8% (inactive).

Consider `O=C(CSc1nc2ccccc2c(=O)n1-c1ccccc1)Nc1cccc(C(=O)/C=C/c2ccccc2)c1`, for which the growth is 99.1% (inactive).

As to `Cc1cc(-c2ccc(Cl)cc2)n(Cc2nnc(SCC(=O)Nc3ccc(S(N)(=O)=O)cc3)n2-c2ccc([N+](=O)[O-])cc2)n1`, the growth is 76.8% (inactive).

Consider `CCCCCc1ccc(S(=O)(=O)Nc2cccc(-c3csc(NC(=O)CN4CCN(CCO)CC4)n3)c2)cc1`, for which the growth is 66.3% (inactive).

For the compound `Cc1ccc(S(=O)(=O)c2nc(-c3ccc(F)cc3)oc2S(C)(=O)=O)cc1`, the growth is 62.4% (inactive).

For the compound `NC(N)=Nc1ccc(Oc2cccc(Nc3ccc(Cl)cc3)c2)cn1`, the growth is -69.4% (active).

For `CC1=CC(=O)C2=C(C)CC(OC(=O)CCc3ccccc3)[C@@H]3[C@H](OC(=O)[C@@H]3C)[C@@H]12` (stereo not given in full), the growth is 87.9% (inactive).

Turning to `NS(=O)(=O)c1ccc(Nc2nc(N/N=C/CCc3ccccc3)nc(Nc3ccccc3)n2)cc1`, the growth is 107% (inactive).

For the compound `Cc1cc(C(=O)Nc2ccc(SC#N)cc2)c(C)o1`, the growth was 47.7% (inactive).

Consider `CCOC(=O)c1c(Nc2ccccc2)nn2c(N)c(C#N)c(-c3ccc(Cl)cc3)nc12`, for which the growth was 102% (inactive).

`COc1cc(C(=O)c2cc(C(C)=O)c3ccc(C)cn23)cc(OC)c1OC`: the growth is 8.8% (active).

In the case of `CNC(=O)c1cc(-c2ccc(NC(=S)Nc3cc(C(F)(F)F)cc(C(F)(F)F)c3)cc2)nc2cccnc12`, the growth was 121% (inactive).

Turning to `CCCCCCNC(=O)Oc1ccc(/C(=C(/C)c2ccccc2)c2ccc(OCCN(C)C)cc2)cc1`, the growth is 23.2% (inactive).

Take `CC(C)C(/C=C/c1[nH]ncc1-c1cc(Cl)ccc1O)N1CCOCC1` (stereo not given): the growth is 93.5% (inactive).

Take `CCCCOc1ccc(S(=O)(=O)N2CCN(c3nc(C)cc(N4CCOCC4)n3)CC2)cc1`: the growth was 20.3% (inactive).

`Oc1c(Cl)cc(Cl)c2ccc(CN3CCCCC3)nc12`: the growth was 32.9% (inactive).

Take `CCN(CC)CCn1c2ccc(O)cc2c2sc3cc(OC)ccc3c(=O)c21`: the growth was 16.5% (inactive).

Consider `O=C(NNc1nc2cc(F)c(F)cc2n2cccc12)c1ccncn1`, for which the growth was 0.0559% (active).

For `O=C(/C=C/c1cc(Cl)ccc1Cl)Nc1ncc(Cc2ccc(Cl)cc2)s1`, the growth is -7.21% (active).

In the case of `Cc1cc(-c2ccc(Cl)cc2)n(Cc2nnc(SCC(=O)Nc3ccc(S(N)(=O)=O)cc3)n2C2CCCCC2)n1`, the growth was 116% (inactive).

As to `CC[C@]12CC(C(=O)OC)=C3Nc4ccccc4[C@@]34CCN(C14)[C@@H]1c3cc4c(cc3O[C@@H]1[C@H]2O)NC1=C(C(=O)OC)C[C@@]2(CC)C3N(CC[C@@]143)C[C@H]1O[C@H]12` (stereo not given in full), the growth was -1.14% (active).

For the compound `CCNC(=O)N1CCc2cc(OC)c(OCCc3ccc(OC)cc3)cc2C1c1ccc([N+](=O)[O-])cc1C` (stereo not given), the growth was 14% (inactive).

Take `C#CCOc1cccc(/C(N)=N/C(N)=N/c2nc3ccccc3s2)c1`: the growth was 88.8% (inactive).

With `C(=C(\C1=NCCN1)n1cnc2ccccc21)/c1cccc2ccccc12`, the growth is 71.6% (inactive).

As for `COc1cc2nc(-c3ccc(C(F)(F)F)cc3)cc(OCCCNCC3CCCO3)c2cc1OC` (stereo not given), the growth was 11.9% (inactive).

For the compound `O=C(c1ccc(O)cc1)C1[C@H](c2ccc(Cl)cc2)[C@@H](c2ccccc2)NC12C(=O)Nc1ccc(Cl)cc12` (stereo not given in full), the growth is 38.5% (inactive).
